The nature of assay [1]: viability loss in pontine glioma line – cell-based, SU-DIPG-XVII, MIPE5.0, CellTiter-Glo, qHTS, dose response (AID 1347060; cut-off not given, nearly all actives have AC50 up to about 26 µM;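 as to AC50: cells exposed to compound for 48 hours before viability readout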). Particulars: CellTiter-Glo ATP luminescence. On the technique in general: In ATP-based viability assays light output follows the ATP content of the culture.
Assay [2] can be described thus: viability loss in pontine glioma line – cell-based, JHH-DIPG-1, MIPE4.0, CellTiter-Glo, qHTS, dose response (AID 1347062; cut-off not given, nearly all actives have AC50 up to about 27 µM;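 as to AC50: cells exposed to compound for two days before readout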). To be noted: JHH-DIPG-1 viability, CellTiter-Glo ATP luminescence.
A short description of assay [3]: viability loss in pontine glioma line – cell-based, SU-DIPG-IV, MIPE4.0, CellTiter-Glo, qHTS, dose response (AID 1347063; cut-off not given, nearly all actives have AC50 up to about 30 µM;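 also: compound exposure lasted 48 hours before the viability readout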). Particulars: CellTiter-Glo ATP luminescence.
Assay [4] is described as follows: viability loss in pontine glioma line – cell-based, SU-DIPG-XIII, MIPE5.0, CellTiter-Glo, qHTS, dose response (AID 1347064; cut-off not given, nearly all actives have AC50 up to about 23 µM;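 as to AC50: cells exposed to compound for 48 hours before the viability read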). Particulars: CellTiter-Glo ATP luminescence.
The nature of assay [5]: growth inhibition of DIPG cells – cell-based, MIPE4.0 library, CellTiter-Glo luminescence, qHTS (AID 1347066; cut-off not given, nearly all actives have AC50 up to about 30 µM;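 also: cells exposed to compound for 48 hours before readout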). To be noted: SU-DIPG-VI viability, CellTiter-Glo ATP luminescence.
Assay [6] is described as follows: JHH-DIPG-1 glioma cell viability, MIPE5.0 library, CellTiter-Glo luminescence, qHTS (AID 1347067; cut-off not given, nearly all actives have AC50 up to about 26 µM;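 also: cells exposed to compound for 48 hours before readout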). To be noted: JHH-DIPG-1 glioma viability, CellTiter-Glo ATP luminescence.
Assay [7] in a line: growth inhibition of DIPG cells – cell-based, MIPE5.0 library, qHTS (AID 1347068; cut-off not given, nearly all actives have IC50 up to about 30 µM;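 as to IC50: cells exposed to compound for 48 hours before viability readout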). Particulars: SU-DIPG-XXV viability. A general note: In qHTS, concentration-response curves come from the screen itself.
The nature of assay [8]: viability loss with induced miR-34 in A549 – imaging, A549 dox-inducible miR-34, nuclei and caspase counts, primary screen (AID 1347080;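 active = compounds whose cell count with miR-34 switched on is under 0.7 times the count with it off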). Particulars: A549 miR-34 inducible, Hoechst nuclei count, 48 h.
The nature of assay [9]: MELAS cybrid and Rieske KO viability enhancers – cell-based, MELAS cybrids, Rieske KO mouse fibroblasts, CellTiter-Glo, primary screen (AID 1508586;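 active = mean z-score across replicates of 1.96 or higher in either the MELAS or the Rieske mutant cell line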;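 also: z relative to plate mean and SD of compound and empty wells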). To be noted: low glucose.
Assay [10] in a line: viability loss in pontine glioma line – cell-based, SU-DIPG-XXV, MIPE5.0, CellTiter-Glo, qHTS, dose response (AID 1347065; cut-off not given, nearly all actives have AC50 up to about 26 µM;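 also: cells exposed to compound for 48 hours before ATP readout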). To be noted: CellTiter-Glo ATP luminescence.
Assay [11] in a line: drug combination growth inhibition, ovarian cancer – cell-based, oncology-focused library, rucaparib conditional, profiling panel (AID 1508598). Particulars: patient-derived ovarian cancer cells, CellTiter-Glo viability, 144 h, stronger effect = lower value.
Assay [12] is described as follows: compounds altering HSF1 focus formation in cells – imaging, Selleck Cancer Library (AID 1347162; in the data active = plate-normalised HSF1 focus index below about 0.46). To be noted: human cells, HSF1 nuclear foci imaging, at 10 µM; SSMD: measured here: HSF1 foci SSMD mean; cell count: measured here: cell number; plate-normalised HSF1 focus index: stronger effect = lower value.
The mark [13] stands for this setting: stronger effect = lower value, cell number ratio, induced over uninduced.
[14] abbreviates: measured here: relative caspase fold change +Dox/-Dox.
Where [15] appears, read: measured here: total cells with miR-34 induction, stronger effect = lower value.
The mark [16] stands for this setting: measured here: total cells without miR-34 induction.

Records with an inconclusive call do not appear. The source made the active and inactive calls.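 The calls were made as follows, unless noted: active = normalized viability below 100% at a tested concentration; inactive = the rest.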

The term AC50 denotes the midpoint of the concentration-response curve, whichever way the signal moves. Broadly, the IC50 is the midpoint of a concentration-inhibition curve. As a reminder, the viability is a read-out of living cells in per cent, often relative to untreated cells.

For `COc1cccc(Nc2c(C(N)=O)cnc3c(C)cc(S(=O)(=O)c4cccc(C(=O)N(C)C)c4)cc23)c1`, the outcome in [1], in assay [2], in [3], in assay [4], in [5] and in assay [6] was inactive. For the same molecule, the molecule was classed as inactive in assay [7]. The fold change in assay [8] (setting [13]) is 0.95 (inactive); in assay [8] (setting [14]), 0.8. The cell count in assay [8] (setting [15]) came to 9130; in assay [8] (setting [16]), 9610. The z-score is -0.192 (inactive) in [9] (MELAS cybrid survival, CellTiter-Glo 48 h, stronger effect = higher value) and -1.7 in assay [9] (Rieske KO mouse fibroblast survival, CellTiter-Glo 72 h).

`CN1CCCN(C(=O)c2cccc(-c3ccc(/C=C4/C(=O)Nc5ccc(Cl)cc54)o3)c2)CC1`: the half-maximal activity concentration (AC50) in assay [1] was 8.33 µM (active); in [2] it was 20.9 µM (active); in assay [3], 9.35 µM (active); in assay [4], 7.42 µM (active); in assay [10], 10.5 µM (active); in assay [5], 10.5 µM (active). Further, in [6], the AC50 is 2.35 µM (active). Moreover, the IC50 in assay [7] was 29.5 µM (active). Further, the viability in [11] (at 0.000305 µM, OCI-C5x cells, with rucaparib 10 µM, 100% = cells with rucaparib alone) was 101% (inactive); in assay [11] (at 0.000305 µM, OCI-C5x cells, without rucaparib), 96.5% (active); in [11] (at 0.000305 µM, OCI-P5x cells, with rucaparib 20 µM, 100% = cells with rucaparib alone), 105% (inactive); in [11] (at 0.000305 µM, OCI-P5x cells, without rucaparib), 105% (inactive); in assay [11] (at 0.00122 µM, OCI-C5x cells, with rucaparib 10 µM, 100% = cells with rucaparib alone), 103% (inactive); in assay [11] (at 0.00122 µM, OCI-C5x cells, without rucaparib), 102% (inactive). For the same molecule, the viability in assay [11] (at 0.00122 µM, OCI-P5x cells, with rucaparib 20 µM, 100% = cells with rucaparib alone) is 107% (inactive); in [11] (at 0.00122 µM, OCI-P5x cells, without rucaparib), 103% (inactive); in assay [11] (at 0.00488 µM, OCI-C5x cells, with rucaparib 10 µM, 100% = cells with rucaparib alone) it was 99.3% (active); in assay [11] (at 0.00488 µM, OCI-C5x cells, without rucaparib), 104% (inactive); in [11] (at 0.00488 µM, OCI-P5x cells, with rucaparib 20 µM, 100% = cells with rucaparib alone) it was 106% (inactive); in [11] (at 0.00488 µM, OCI-P5x cells, without rucaparib), 106% (inactive). Also, the viability in [11] (at 0.0195 µM, OCI-C5x cells, with rucaparib 10 µM, 100% = cells with rucaparib alone) is 90.6% (active); in assay [11] (at 0.0195 µM, OCI-C5x cells, without rucaparib), 99.3% (active); in assay [11] (at 0.0195 µM, OCI-P5x cells, with rucaparib 20 µM, 100% = cells with rucaparib alone), 97.1% (active); in [11] (at 0.0195 µM, OCI-P5x cells, without rucaparib) it was 103% (inactive); in assay [11] (at 0.0781 µM, OCI-C5x cells, with rucaparib 10 µM, 100% = cells with rucaparib alone) it was 108% (inactive); in [11] (at 0.0781 µM, OCI-C5x cells, without rucaparib), 107% (inactive). Also, the viability in assay [11] (at 0.0781 µM, OCI-P5x cells, with rucaparib 20 µM, 100% = cells with rucaparib alone) was 109% (inactive); in [11] (at 0.0781 µM, OCI-P5x cells, without rucaparib), 102% (inactive); in assay [11] (at 0.313 µM, OCI-C5x cells, with rucaparib 10 µM, 100% = cells with rucaparib alone), 105% (inactive); in [11] (at 0.313 µM, OCI-C5x cells, without rucaparib), 111% (inactive); in assay [11] (at 0.313 µM, OCI-P5x cells, with rucaparib 20 µM, 100% = cells with rucaparib alone), 100% (active); in assay [11] (at 0.313 µM, OCI-P5x cells, without rucaparib), 94.8% (active). The viability in assay [11] (at 1.25 µM, OCI-C5x cells, with rucaparib 10 µM, 100% = cells with rucaparib alone) was 98% (active); in assay [11] (at 1.25 µM, OCI-C5x cells, without rucaparib), 96.2% (active); in assay [11] (at 1.25 µM, OCI-P5x cells, with rucaparib 20 µM, 100% = cells with rucaparib alone), 95.1% (active); in assay [11] (at 1.25 µM, OCI-P5x cells, without rucaparib) it was 93.4% (active); in assay [11] (at 5 µM, OCI-C5x cells, with rucaparib 10 µM, 100% = cells with rucaparib alone) it was 2.49% (active); in assay [11] (at 5 µM, OCI-C5x cells, without rucaparib), 2.79% (active). In addition, the viability is 1.66% (active) in [11] (at 5 µM, OCI-P5x cells, with rucaparib 20 µM, 100% = cells with rucaparib alone) and 1.82% (active) in assay [11] (at 5 µM, OCI-P5x cells, without rucaparib).

As to `COc1ccc(/C=C\c2cc(OC)c(OC)c(OC)c2)cc1O`, the AC50 is 0.00662 µM (active) in [1]; 0.00833 µM (active) in assay [2]; 0.0186 µM (active) in assay [4]; 0.0105 µM (active) in [10]; 0.0105 µM (active) in [6]. In addition, the molecule was classed as inactive in assay [3]. Moreover, in [7], the IC50 was 0.0148 µM (active). The fold change in assay [8] (setting [13]) was 1.24 (inactive); in assay [8] (setting [14]), 0.571. Moreover, the cell count in assay [8] (setting [15]) worked out at 1250; in assay [8] (setting [16]) it was 1010; in assay [12], 6590. In addition, the SSMD in assay [12] worked out at 0.749. Further, in assay [12], the plate-normalised HSF1 focus index was 1.05 (inactive).
